Screening data from PubChem BioAssay.
SMN2 splice enh: SMN2 splice variant enhancement. hit rate 2.8% among 210,000. Potency, µM (doses to about 46.1 µM), hits mostly activators. HEK293 SMN2-luciferase splicing reporter, luminescence, 30-36 h; further: nearly all actives have a fitted effect of over 55% in size
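HEK293 cells carry an SMN2 […]–luciferase reporter in which exon 7 inclusion puts luciferase in frame. Cells were plated 10-12 h before compound addition, then incubated 30-36 h at 37C. ONE-Glo luminescence was read; sodium butyrate at 4.5 mM final served as control.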
NPC1 promoter act: activators of NPC1 promoter | Huh7 NPC1 promoter luciferase reporter, 24 h | Potency, µM (highest dose often 9.22 µM), usual class: activators | hit rate 2.4% among 320,000 | AID 485313; further: nearly all actives have a fitted effect of over 60% in size
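Quantitative HTS used a cell-based reporter: Huh7 cells stably bearing the NPC1 promoter upstream of luciferase were treated with compounds for 24 h, and promoter activation was read as luminescence.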
FLuc modulator: counter-screen for miR-21 project: firefly luciferase inhibitors or activators. Potency, µM (titrated, usually from 57.5 µM), actives largely listed as inhibitors. hit rate 6.9% among 360,000. purified FLuc, Km substrates, luminescence inhibition; further: nearly all actives have a fitted effect of over 55% in size
Target sequence (P08659 whole entry, looked up): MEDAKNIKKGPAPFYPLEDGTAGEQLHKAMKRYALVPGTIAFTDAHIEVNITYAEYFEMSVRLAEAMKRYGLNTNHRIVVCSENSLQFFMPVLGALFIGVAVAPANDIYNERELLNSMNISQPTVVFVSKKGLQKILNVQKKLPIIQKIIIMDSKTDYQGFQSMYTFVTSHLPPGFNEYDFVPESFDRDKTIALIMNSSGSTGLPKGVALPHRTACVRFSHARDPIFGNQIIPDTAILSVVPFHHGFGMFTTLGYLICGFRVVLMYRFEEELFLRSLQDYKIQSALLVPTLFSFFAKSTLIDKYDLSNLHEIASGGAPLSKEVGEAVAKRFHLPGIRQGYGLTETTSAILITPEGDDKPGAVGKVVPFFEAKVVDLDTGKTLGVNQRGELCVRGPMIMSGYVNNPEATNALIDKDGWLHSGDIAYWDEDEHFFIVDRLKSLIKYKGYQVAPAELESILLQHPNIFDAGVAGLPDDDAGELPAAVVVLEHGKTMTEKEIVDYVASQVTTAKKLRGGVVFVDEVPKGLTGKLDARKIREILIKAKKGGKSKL
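Biochemical qHTS of compounds, final roughly 60 µM downward over six points, against 10 nM purified firefly luciferase using Km concentrations of substrates (10 uM D-luciferin, 10 uM ATP) in Tris acetate pH 7.5 buffer; luminescence output.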
Rab9 prom act: activates the Rab9 promoter; AID 485297; Huh7 Rab9 promoter-luciferase reporter, luminescence, 24 h; hit rate 2.8% among 320,000; Potency, µM (doses to about 9.22 µM), actives largely listed as activators; further: nearly all actives have a fitted effect of over 60% in size
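Cell-based reporter: Huh7 stable for Rab9 promoter-driven luciferase, plated in reduced-serum medium with 10% FBS at 1500 cells/well, compound-treated 24 h at 37 °C, luminescence read after 10 min reagent.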
ELG1 DNA repair: inhibitors of ELG1-dependent DNA repair in HEK293T cells; HEK293T ELG1-luciferase reporter, luminescence, 16 h; DNA damage induced by 5-fluorouridine; hit rate 2.3% among 330,000; Potency, µM (highest dose often 46.1 µM), hits mostly inhibitors; AID 504467; further: nearly all actives have a fitted effect of over 55% in size
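HEK293T cells expressing luciferase-tagged ELG1 (2,000/well) received 5-Fluorouridine plus compound or DMSO for 16 hr at 37 °C. Luciferase was read by ONE-Glo luminescence after 30 min at room temperature.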
ELG1 genotox: induces genotoxicity in HEK293T cells with luciferase-tagged ELG1 | HEK293T ELG1-luciferase reporter, luminescence, 16 h | Potency, µM (series often up to 46 µM), hits mostly activators | hit rate 1.3% among 330,000; further: nearly all actives have a fitted effect of over 60% in size
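16 hr compound incubation (37 °C, 5% CO2) of HEK293T cells carrying luciferase-tagged ELG1; luciferase then measured by ONE-Glo luminescence after 30 min at RT.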
Each line names hits and unclear results; the compound was inactive in the other large screens. Compounds with a hit are over-represented: about 9.2% of the library has one in this group of screens. The call rests on the fitted dose curve; in most records, active means well fitted curve in the direction sought with a large enough effect; inconclusive means small, poorly fitted or top-dose-only effect, or another doubt; inactive means no such curve, though single readings can be large; an effect the other way counts as inactive or inconclusive.

Cc1ccc(S(=O)(=O)NCCC(=O)NCC(c2cccs2)N(C)C)cc1 (stereo not drawn)	none (no result: SMN2 splice enh)
O=c1cc(/C=C/c2ccccc2)oc2c1ccc1ccccc12	FLuc modulator inconclusive, ELG1 DNA repair 18.4µM
Cc1ccc(-c2nnc(-c3ccccc3Br)o2)cc1	NPC1 promoter act 4µM, FLuc modulator 0.76µM, Rab9 prom act 4µM, ELG1 DNA repair inconclusive, ELG1 genotox inconclusive (no result: SMN2 splice enh)
COc1ccc(NC(=O)c2cc3ccccc3cc2O)cc1	NPC1 promoter act 2.2µM, FLuc modulator 0.95µM, Rab9 prom act 2.2µM, ELG1 DNA repair inconclusive, ELG1 genotox inconclusive (no result: SMN2 splice enh)
O=C(/C=C/c1ccc([N+](=O)[O-])cc1)Nc1ncc([N+](=O)[O-])s1	SMN2 splice enh 0.5µM, NPC1 promoter act 0.05µM, FLuc modulator 0.12µM, Rab9 prom act 0.79µM, ELG1 DNA repair inconclusive, ELG1 genotox inconclusive
COc1ccc(Nc2cnn(-c3nc4ccccc4s3)c(=O)c2Cl)cc1	SMN2 splice enh 10µM, NPC1 promoter act inconclusive, FLuc modulator 10.7µM, Rab9 prom act inconclusive, ELG1 DNA repair inconclusive, ELG1 genotox inconclusive
O=C(NCCN1CCOCC1)c1cc(-c2ccccc2Cl)on1	FLuc modulator inconclusive, ELG1 DNA repair inconclusive (no result: SMN2 splice enh)
CCC(C(=O)OCC(=O)Nc1ccc(F)cc1)c1ccccc1 (stereo not drawn)	none (no result: SMN2 splice enh)
COc1ccccc1N1CCN(C(=O)c2cc3c(=O)n(C)c4ccccc4c3n2C)CC1	ELG1 DNA repair 16µM
CCN(c1ccccc1)S(=O)(=O)c1cccc(C(=O)N2CCN(S(=O)(=O)c3ccccc3)CC2)c1	ELG1 DNA repair inconclusive (no result: SMN2 splice enh)
COc1ccc(CNC(=O)CSc2nc3ccc(N)cc3s2)cc1	FLuc modulator inconclusive
CCn1c(Cc2ccccc2)nnc1SCC(=O)Nc1ccc(N2CCOCC2)c(Cl)c1	FLuc modulator 15.1µM
COC(=O)c1ccc2nc(Nc3nc4c(F)cc(F)cc4s3)sc2c1	FLuc modulator 5.4µM, ELG1 DNA repair inconclusive, ELG1 genotox inconclusive
CCn1nnc(NC(=O)c2ccc(-c3ccc(Cl)cc3)o2)n1	FLuc modulator 17µM, ELG1 DNA repair inconclusive, ELG1 genotox inconclusive
CC(=O)c1ccc(NC(=O)C2CC(=O)N(Cc3ccccc3)C2)cc1 (stereo not drawn)	SMN2 splice enh inconclusive, NPC1 promoter act inconclusive, FLuc modulator 9.5µM, Rab9 prom act inconclusive, ELG1 DNA repair inconclusive, ELG1 genotox 18µM
COc1ccc(-n2cc(-c3ccccc3)c3c(N4CCCC(C)C4)ncnc32)cc1 (stereo not drawn)	none (no result: SMN2 splice enh, NPC1 promoter act, Rab9 prom act, ELG1 DNA repair, ELG1 genotox)
O=C(CCn1c(=O)c2cccn2c2ccc(F)cc21)NCCc1ccc(Cl)cc1	none (no result: SMN2 splice enh, NPC1 promoter act, Rab9 prom act, ELG1 DNA repair, ELG1 genotox)
O=C(c1ccc(CSc2ccccc2)cc1)N1CCN(c2ccccc2)CC1	none
CC(C)CNC(=S)N1CCC(NC(=O)c2ccco2)CC1	none
CCC(=O)Nc1ccc2c(c1)nc(CCNC(=O)c1ccco1)n2C	none (no result: SMN2 splice enh)
CCOC(=O)c1ccc2nc(NC(C)=O)sc2c1	SMN2 splice enh 13µM, NPC1 promoter act inconclusive, FLuc modulator inconclusive, Rab9 prom act 2.2µM, ELG1 DNA repair inconclusive, ELG1 genotox inconclusive
O=C(O/N=C1/CCCc2occc21)c1ccc(Cl)cc1Cl	FLuc modulator 5.4µM (no result: SMN2 splice enh)
Cc1ccc(C)c2[nH]c(=O)c(CN(CC3CCCO3)C(=O)NC3CCCCC3)cc12 (stereo not drawn)	ELG1 DNA repair 8.2µM
CC(C)OC(=O)c1cccc(C(=O)Nc2cccc(NC(=O)c3cccc(C(=O)OC(C)C)n3)n2)n1	ELG1 DNA repair 8.2µM
COCC1CCCN(C(=O)c2ccc3oc(CCCc4ccccc4)nc3c2)C1 (stereo not drawn)	FLuc modulator inconclusive (no result: SMN2 splice enh)
COC(=O)c1ccc(NC(=O)c2ccc3nccnc3c2)cc1	FLuc modulator inconclusive (no result: SMN2 splice enh)
COc1ccc(C(=O)c2cn(Cc3ccccc3)c3ccccc3c2=O)cc1OC	none (no result: NPC1 promoter act, Rab9 prom act, ELG1 DNA repair, ELG1 genotox)
CCn1c(Cc2ccccc2)nnc1SCC(=O)Nc1ccc2c(c1)OCO2	NPC1 promoter act inconclusive
CCc1cccc(C)c1NC(=O)Cn1cc2c(n1)CCCC2	none (no result: NPC1 promoter act, Rab9 prom act, ELG1 DNA repair, ELG1 genotox)
